Holding throughout (design): scale not given: direction of the effect not stated beside the values
The target in assay [1] is Protein translocase subunit SecA (Escherichia coli (strain K12)) (UniProt P10408). Description: Assay to Identify E. coli SecA ATPase Inhibitors. Format: functional. Particulars: 30 µM.
In assay [2] the target is T1, Ubiquitin-activating enzyme e1, putative (Leishmania donovani (strain BPK282A1)) (UniProt E9BSI1).
T1 sequence (whole entry): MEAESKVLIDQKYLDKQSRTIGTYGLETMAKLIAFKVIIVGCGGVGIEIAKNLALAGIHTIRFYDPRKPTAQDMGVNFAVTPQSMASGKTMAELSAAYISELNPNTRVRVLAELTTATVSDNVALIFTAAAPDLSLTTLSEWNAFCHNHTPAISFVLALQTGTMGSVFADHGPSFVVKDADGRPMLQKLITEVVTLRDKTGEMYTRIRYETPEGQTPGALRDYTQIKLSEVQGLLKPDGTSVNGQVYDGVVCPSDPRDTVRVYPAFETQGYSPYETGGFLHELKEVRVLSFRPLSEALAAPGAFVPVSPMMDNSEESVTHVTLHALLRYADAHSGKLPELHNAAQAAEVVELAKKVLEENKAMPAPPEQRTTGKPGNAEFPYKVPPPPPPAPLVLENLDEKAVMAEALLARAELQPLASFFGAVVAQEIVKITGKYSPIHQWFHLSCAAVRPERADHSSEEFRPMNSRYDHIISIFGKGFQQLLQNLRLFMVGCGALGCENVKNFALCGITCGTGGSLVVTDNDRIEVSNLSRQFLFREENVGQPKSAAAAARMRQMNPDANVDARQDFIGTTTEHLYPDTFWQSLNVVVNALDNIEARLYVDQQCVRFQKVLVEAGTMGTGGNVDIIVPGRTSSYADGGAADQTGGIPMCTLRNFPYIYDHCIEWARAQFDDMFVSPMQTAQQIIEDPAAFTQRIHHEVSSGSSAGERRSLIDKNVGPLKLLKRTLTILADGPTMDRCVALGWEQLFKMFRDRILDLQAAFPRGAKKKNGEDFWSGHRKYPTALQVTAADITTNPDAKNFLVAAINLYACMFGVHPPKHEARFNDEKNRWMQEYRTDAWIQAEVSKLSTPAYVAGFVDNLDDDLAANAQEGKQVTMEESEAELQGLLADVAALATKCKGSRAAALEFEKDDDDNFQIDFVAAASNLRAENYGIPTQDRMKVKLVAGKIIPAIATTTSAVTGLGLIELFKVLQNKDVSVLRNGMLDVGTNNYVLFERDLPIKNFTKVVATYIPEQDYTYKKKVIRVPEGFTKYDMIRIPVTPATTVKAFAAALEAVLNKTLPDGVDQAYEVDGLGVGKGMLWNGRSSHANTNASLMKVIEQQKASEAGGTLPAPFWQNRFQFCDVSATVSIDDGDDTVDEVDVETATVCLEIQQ
Description: Leishmania donovani Ubiquitin Activating Enzyme (LdE1). The following applies: 30 µM. Format: functional.

The target in assay [3] is AMP-activated protein kinase, AMPK (Homo sapiens) (UniProt P54646+O43741+P54619+Q9UGJ0+Q9Y478+Q13131+Q9UGI9). The experiment in a line: AMP-dependent Kinase enzyme assay. An in vitro enzyme assay that detects ADP turnover that is directly proportional to AMPK activity. This uses naive AMPK that is activated during the assay with MK-8722. Format: functional. Particulars: 30 µM.

In assay [4] the target is Sialic acid-binding Ig-like lectin 9 (Homo sapiens) (UniProt Q9Y336). Description: Hs-Siglec9 ALPHAscreen SOP 20170721. The following applies: 10 µM. (In Alpha technology, singlet oxygen from a donor bead excites a nearby acceptor bead.)
The test system of another assay is Trypanosoma cruzi. Description: Trypanosoma cruzi phosphomannomutase and mannose-1-phosphate guanylyltransferase assay. The following applies: 10 µM. Format: functional.
Assay [5] deals with T2, Arginase-2, mitochondrial (Homo sapiens) (UniProt P78540).
T2 sequence (whole entry): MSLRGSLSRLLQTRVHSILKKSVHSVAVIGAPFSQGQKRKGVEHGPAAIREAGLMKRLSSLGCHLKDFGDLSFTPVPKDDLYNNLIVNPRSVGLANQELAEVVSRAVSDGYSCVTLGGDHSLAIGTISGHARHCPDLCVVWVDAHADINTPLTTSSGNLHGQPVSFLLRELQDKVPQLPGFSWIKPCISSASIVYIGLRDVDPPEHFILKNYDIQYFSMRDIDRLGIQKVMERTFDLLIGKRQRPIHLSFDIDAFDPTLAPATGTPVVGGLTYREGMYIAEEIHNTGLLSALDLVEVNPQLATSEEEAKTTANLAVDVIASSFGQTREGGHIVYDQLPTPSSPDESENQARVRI
The experiment in a line: in vitro enzyme assay to detect the production of urea directly proportional to the activity of Arginase II. Further: in the data most compounds retested in dose-response had high values. Format: functional. The following applies: 33.3 µM.

Assay [6] concerns the target T3, Proteasome subunit beta (Trypanosoma cruzi) (UniProt O96673).
T3 sequence (whole entry): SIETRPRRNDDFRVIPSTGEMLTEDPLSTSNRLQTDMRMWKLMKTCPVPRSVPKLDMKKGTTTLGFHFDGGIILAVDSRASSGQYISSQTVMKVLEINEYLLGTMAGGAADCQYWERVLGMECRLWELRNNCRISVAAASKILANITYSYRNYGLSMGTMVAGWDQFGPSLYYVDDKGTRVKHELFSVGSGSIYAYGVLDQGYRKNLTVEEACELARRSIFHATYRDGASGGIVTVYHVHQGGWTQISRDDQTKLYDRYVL
Description: Trypanosoma cruzi proteasome chymotrypsin-like activity (TcProtChymo) assay. Further: in the data most compounds retested in dose-response had high values. The following applies: 9.37 µM. Format: functional.

The species named for a further assay is Homo sapiens. The experiment in a line: To identify inhibition of the IFN signalling (Jak-Stat) pathway via expression of an eGFP reporter gene under the control of an IFN-stimulated response element (ISRE) containing MxA promoter. Format: functional. The following applies: 30 µM.
In assay [7] the target is T4, Tyrosyl-tRNA synthetase, putative (Trypanosoma cruzi (strain CL Brener)) (UniProt Q4DSP6).
T4 sequence (whole entry): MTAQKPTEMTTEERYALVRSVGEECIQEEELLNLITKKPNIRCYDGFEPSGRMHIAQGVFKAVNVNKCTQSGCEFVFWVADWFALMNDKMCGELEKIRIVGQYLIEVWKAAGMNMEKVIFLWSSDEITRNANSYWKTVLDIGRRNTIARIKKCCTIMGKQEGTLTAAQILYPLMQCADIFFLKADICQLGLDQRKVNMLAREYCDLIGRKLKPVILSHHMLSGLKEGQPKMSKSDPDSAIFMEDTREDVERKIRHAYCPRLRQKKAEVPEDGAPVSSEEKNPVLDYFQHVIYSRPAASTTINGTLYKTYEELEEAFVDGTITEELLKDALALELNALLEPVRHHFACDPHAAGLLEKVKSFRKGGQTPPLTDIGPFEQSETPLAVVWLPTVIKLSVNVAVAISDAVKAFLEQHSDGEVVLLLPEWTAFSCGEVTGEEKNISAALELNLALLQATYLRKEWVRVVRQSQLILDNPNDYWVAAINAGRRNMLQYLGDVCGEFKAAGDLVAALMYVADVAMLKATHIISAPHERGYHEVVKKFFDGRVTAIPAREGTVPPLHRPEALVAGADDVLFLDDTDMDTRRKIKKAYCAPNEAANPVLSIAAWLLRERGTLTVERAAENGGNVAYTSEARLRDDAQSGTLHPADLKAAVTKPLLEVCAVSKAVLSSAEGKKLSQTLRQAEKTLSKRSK
The experiment in a line: Trypanosoma cruzi tyrosyl tRNA synthetase (TcYRS) _High Tyrosine SOP. Further: in the data most compounds retested in dose-response had high values. Format: functional. Particulars: 30 µM.

Assay [8] deals with T4, Tyrosyl-tRNA synthetase, putative (Trypanosoma cruzi (strain CL Brener)). The experiment in a line: Trypanosoma cruzi tyrosyl tRNA synthetase (TcYRS) SOP. Format: functional. Particulars: 30 µM.
Assay [9] has as its target Chromo domain-containing protein 1 (Saccharomyces cerevisiae (strain ATCC 204508 / S288c) (Baker's yeast)) (UniProt P32657). Description: ScCHD-1 Enzyme Inhibition Assay. Further: in the data most compounds retested in dose-response had high values. Format: functional. The following applies: 30 µM.

For some assays here: Entries with a potency or affinity are not part of this list.

Sequence of Protein translocase subunit SecA (Escherichia coli (strain K12)) (P10408 whole entry): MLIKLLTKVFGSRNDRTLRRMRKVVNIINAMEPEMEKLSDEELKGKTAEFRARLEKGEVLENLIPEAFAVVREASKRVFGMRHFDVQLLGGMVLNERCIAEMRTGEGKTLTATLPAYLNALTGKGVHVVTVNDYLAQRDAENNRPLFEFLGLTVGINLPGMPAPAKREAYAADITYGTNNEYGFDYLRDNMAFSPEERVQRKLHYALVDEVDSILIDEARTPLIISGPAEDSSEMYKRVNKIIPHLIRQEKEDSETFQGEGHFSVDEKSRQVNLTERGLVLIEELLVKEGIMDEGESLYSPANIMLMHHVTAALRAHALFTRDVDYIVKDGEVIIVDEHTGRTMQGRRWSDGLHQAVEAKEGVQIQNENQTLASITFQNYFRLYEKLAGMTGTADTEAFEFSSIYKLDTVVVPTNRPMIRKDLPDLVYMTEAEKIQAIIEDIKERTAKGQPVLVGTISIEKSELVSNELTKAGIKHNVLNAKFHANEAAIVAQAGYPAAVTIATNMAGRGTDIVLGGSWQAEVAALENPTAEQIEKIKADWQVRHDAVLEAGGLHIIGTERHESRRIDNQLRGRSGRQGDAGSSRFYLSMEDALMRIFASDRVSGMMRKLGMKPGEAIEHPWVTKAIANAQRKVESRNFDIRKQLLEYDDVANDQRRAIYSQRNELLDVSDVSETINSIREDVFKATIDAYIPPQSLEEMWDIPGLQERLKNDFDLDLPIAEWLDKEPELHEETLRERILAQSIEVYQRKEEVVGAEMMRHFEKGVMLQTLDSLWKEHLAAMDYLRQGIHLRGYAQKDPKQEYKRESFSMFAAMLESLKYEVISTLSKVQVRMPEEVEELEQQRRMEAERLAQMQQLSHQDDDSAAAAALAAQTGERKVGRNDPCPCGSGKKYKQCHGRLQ
Sequence of Chromo domain-containing protein 1 (Saccharomyces cerevisiae (strain ATCC 204508 / S288c) (Baker's yeast)) (P32657 whole entry, the tested form may be a part): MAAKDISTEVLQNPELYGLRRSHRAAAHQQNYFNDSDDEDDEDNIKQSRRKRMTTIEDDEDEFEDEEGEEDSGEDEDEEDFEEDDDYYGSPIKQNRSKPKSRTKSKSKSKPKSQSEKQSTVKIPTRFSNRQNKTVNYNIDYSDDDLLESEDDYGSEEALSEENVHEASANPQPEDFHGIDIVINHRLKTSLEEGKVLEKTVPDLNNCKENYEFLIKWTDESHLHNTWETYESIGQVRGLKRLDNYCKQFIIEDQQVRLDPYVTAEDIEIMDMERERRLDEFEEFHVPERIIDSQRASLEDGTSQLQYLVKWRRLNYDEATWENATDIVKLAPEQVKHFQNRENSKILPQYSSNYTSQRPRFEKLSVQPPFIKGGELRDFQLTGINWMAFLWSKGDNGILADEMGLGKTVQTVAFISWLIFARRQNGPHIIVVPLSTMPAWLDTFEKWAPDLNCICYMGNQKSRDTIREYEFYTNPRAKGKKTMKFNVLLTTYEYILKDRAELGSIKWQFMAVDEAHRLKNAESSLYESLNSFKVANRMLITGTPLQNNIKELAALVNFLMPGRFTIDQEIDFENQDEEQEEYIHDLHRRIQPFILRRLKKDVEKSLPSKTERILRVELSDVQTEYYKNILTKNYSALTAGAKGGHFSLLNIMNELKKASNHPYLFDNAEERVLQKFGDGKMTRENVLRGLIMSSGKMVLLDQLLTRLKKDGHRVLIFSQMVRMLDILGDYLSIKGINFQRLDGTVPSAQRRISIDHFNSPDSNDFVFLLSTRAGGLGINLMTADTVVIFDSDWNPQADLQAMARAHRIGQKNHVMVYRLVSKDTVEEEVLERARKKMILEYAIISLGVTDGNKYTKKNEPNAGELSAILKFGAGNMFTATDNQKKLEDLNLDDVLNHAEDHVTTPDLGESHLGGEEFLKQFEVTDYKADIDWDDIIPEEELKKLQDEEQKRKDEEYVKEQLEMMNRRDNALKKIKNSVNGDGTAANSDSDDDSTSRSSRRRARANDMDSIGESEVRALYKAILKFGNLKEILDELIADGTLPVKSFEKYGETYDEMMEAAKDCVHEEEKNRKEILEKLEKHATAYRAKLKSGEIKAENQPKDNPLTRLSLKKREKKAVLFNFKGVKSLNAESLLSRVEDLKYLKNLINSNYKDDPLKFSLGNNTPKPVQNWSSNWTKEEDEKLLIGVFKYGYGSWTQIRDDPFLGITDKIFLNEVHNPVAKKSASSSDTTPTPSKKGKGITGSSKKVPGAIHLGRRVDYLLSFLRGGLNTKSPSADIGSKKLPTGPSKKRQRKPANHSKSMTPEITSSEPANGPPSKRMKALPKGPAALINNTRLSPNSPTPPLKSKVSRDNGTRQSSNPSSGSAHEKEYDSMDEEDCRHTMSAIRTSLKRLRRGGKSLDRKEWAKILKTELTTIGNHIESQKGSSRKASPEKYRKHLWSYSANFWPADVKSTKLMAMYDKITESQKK
Sequence of Sialic acid-binding Ig-like lectin 9 (Homo sapiens) (Q9Y336 whole entry): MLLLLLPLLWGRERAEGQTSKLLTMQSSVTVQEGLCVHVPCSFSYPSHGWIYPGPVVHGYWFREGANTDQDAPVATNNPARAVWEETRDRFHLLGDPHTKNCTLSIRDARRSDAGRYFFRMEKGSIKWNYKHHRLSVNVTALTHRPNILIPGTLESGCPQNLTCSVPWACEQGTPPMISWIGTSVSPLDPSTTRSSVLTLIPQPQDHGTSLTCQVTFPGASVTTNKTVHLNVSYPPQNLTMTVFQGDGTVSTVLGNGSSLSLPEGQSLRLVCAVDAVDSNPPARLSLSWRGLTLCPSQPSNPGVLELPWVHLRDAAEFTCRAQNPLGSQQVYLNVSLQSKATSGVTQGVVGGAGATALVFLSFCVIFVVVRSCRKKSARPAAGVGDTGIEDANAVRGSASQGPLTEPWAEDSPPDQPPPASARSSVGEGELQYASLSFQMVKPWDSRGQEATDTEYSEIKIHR

On to `COc1cc(C(C)=O)ccc1OCC(=O)N(C)Cc1cnn(C)c1`, for which the Percent Effect in [1] is -4.48%; in [2], 21.1%; in assay [3], -7.57%; in [4], 7.64%; in the assay on Trypanosoma cruzi, 4.76%; in assay [5] it was 1.44%. Also, the Percent Effect was 6.18% in assay [6]; 6.99% in the assay listed under Homo sapiens; 6.4% in assay [7]; 25.9% in assay [8]; -10.6% in assay [9].

On to `O=S(=O)(CCNCc1ccc2c(c1)CCO2)N1CCOCC1`, for which the Percent Effect is -6.32% in assay [1]; -2.7% in assay [2]; -3.09% in [3]; 10.1% in assay [4]; -3.67% in the assay with Trypanosoma cruzi; -3.33% in [5]. Further, the Percent Effect was 11.7% in [6]; -0.791% in the assay listed under Homo sapiens; -0.529% in assay [7]; -4.88% in assay [8]; -4.8% in assay [9].

On to `CN(Cc1ccon1)C(=O)C1CC(=O)N(Cc2ccncc2)C1` (stereo not given), for which the Percent Effect in assay [1] is -6.1%; in [2] it was 5.41%; in [3], -1.61%; in assay [4], 13.8%; in the assay on Trypanosoma cruzi, -0.684%; in assay [5] it was 0.248%. The Percent Effect in assay [6] is 2.66%; in the assay listed under Homo sapiens, 14.7%; in [7], 5.38%; in assay [8], 8.64%; in assay [9], -4.6%.

For the compound `Cc1cccc(OCCC(=O)N(C)CCNS(C)(=O)=O)c1C`, the Percent Effect in [1] is -2.9%; in assay [2], 5.26%; in assay [3] it was 8.08%; in assay [4] it was 6.9%; in the assay on Trypanosoma cruzi, -4.58%; in assay [5], -2.37%. Moreover, the Percent Effect in [6] was 7.96%; in the assay filed under Homo sapiens it was 3.29%; in [7], 2.13%; in [8], 13%; in assay [9] it was -5.08%.

In the case of `Clc1ccc(-n2cc(CNC3CCc4ncnn4C3)cn2)cc1` (stereo not given), the Percent Effect in assay [1] is -0.3%; in [2] it was 1.27%; in assay [3], 7.38%; in assay [4] it was 3.29%; in the assay with Trypanosoma cruzi, -2.36%; in assay [5] it was 1.5%. Moreover, the Percent Effect in [6] was 10.6%; in the assay filed under Homo sapiens, 7.5%; in [7] it was 2.08%; in [8], 10.1%; in assay [9], -1.43%.

As for `CCN1CCN(C2CCN(Cc3c(C)noc3C)CC2)C1=O`, the Percent Effect in [1] is -8.32%; in assay [2] it was 15.2%; in [3], -5.02%; in assay [4], 13.7%; in the assay with Trypanosoma cruzi, 4.44%; in [5] it was -0.38%. The Percent Effect in assay [6] is 6.8%; in the assay filed under Homo sapiens, 3.4%; in [7], 6.4%; in assay [8], 16.5%; in assay [9], -7.48%.

In the case of `O=C(NCCOc1cccc(Cl)c1)C1CC(=O)N(CC2CC2)C1` (stereo not given), the Percent Effect was -3.05% in assay [1]; 26.3% in [2]; 6.34% in [3]; -5.8% in assay [4]; 6.82% in the assay with Trypanosoma cruzi; 4.32% in assay [5]. Besides, the Percent Effect was 13.3% in assay [6]; -1.81% in the assay listed under Homo sapiens; 4.43% in assay [7]; 25.9% in [8]; -10.9% in assay [9].

Take `CC(C)c1nc(C2CCCN(C(=O)c3ccc4[nH]cnc4c3)C2)no1` (stereo not given): the Percent Effect in [1] was -9.93%; in assay [2], 18.2%; in [3], -3.37%; in assay [4], 3.45%; in the assay on Trypanosoma cruzi, 5.97%; in assay [5], -5.26%. Also, the Percent Effect in assay [6] is 12.5%; in the assay listed under Homo sapiens it was 10.7%; in [7], 5.71%; in assay [8] it was 2.35%; in assay [9], -15.3%.

Regarding `Cc1nc(N2CCN(C)CC2)ncc1C(=O)N1CCC(O)(CO)CC1`, the Percent Effect was -6.99% in [1]; 5.41% in assay [2]; 51.9% in assay [3]; 4.12% in assay [4]; 2.25% in the assay with Trypanosoma cruzi; 0.744% in assay [5]. For the same compound, the Percent Effect is 0.944% in [6]; 9.71% in the assay listed under Homo sapiens; 6.45% in assay [7]; 13.6% in assay [8]; -3.95% in assay [9].

`CCS(=O)(=O)N1CCc2c(cccc2NC(=O)NCCOC)C1`: the Percent Effect is -5.83% in assay [1]; 5.26% in assay [2]; 6.05% in [3]; 2.98% in [4]; -0.0974% in the assay on Trypanosoma cruzi; -2.37% in [5]. Moreover, the Percent Effect in assay [6] is 7.77%; in the assay filed under Homo sapiens, 8.27%; in [7] it was 4.25%; in [8], 13%; in assay [9] it was -5.11%.
